This is an account of results in PubChem BioAssay (NCI).

This test concerns HL-60(TB) leukemia. Briefly: NCI-60 one-dose screen, 48 h (100 = growth as untreated, 0 = no growth, -100 = all killed). As to conditions: 10 µM unless noted.

“And” between values parts separate entries of the source, which are not always exact repeats. Equal values may be shown once. Compounds without any hit were thinned out: in the full panel of roughly 83,000, 20% have a hit.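 Activity criterion: percent growth below 10, measured after cells in 96-well plates were exposed to a single compound concentration for 48 hours.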 The source made the active and inactive calls.

Turning to `Nc1ncnc2nc(Br)[nH]c12`, the growth is 90.3% (inactive).

For `COc1ccccc1-c1c(-c2ccc(Cl)cc2)c2cc3c(cc2[nH]c1=O)OCCO3`, the growth was 18.3% (inactive).

Take `COc1ccc(Nc2nc(SCC(C)C)nc(-c3ccc(F)cc3)c2C#N)cc1`: the growth was 38.4% (inactive).

As for `COc1ccc(/C=C/C(=O)c2cccc(NS(C)(=O)=O)c2)cc1`, the growth is 79.6% (inactive).

As for `COc1ccc(-c2nsc3c2NC(=O)CC3c2ccc(Cl)cc2)cc1` (configuration not stated), the growth was 80.1% (inactive).

As to `CCC1=C[C@@H]2C[C@]3(C(=O)OC)c4[nH]c5ccccc5c4CC[N@+](CC(=O)Nc4cc5c(cc4OC)N(C)[C@H]4[C@@](O)(C(=O)OC)[C@H](OC(C)=O)[C@]6(CC)C=CCN7CC[C@]54[C@@H]76)(C2)[C@H]13`, the growth is 116% (inactive).

Turning to `COC(=O)Nc1nc2ccc(Sc3ccccc3)cc2[nH]1`, the growth is -5.94% (active).

Turning to `O=C1Nc2c(ccc(Cl)c2Cl)/C1=C/c1ccc(F)cc1`, the growth was 71.4% (inactive).

As for `COC(=O)C(Sc1ccc(Cl)cc1)C1SC(=S)N(Cc2ccccc2)C1=O` (configuration not stated), the growth is 76.1% (inactive).

For the compound `COc1cc(-c2nc(SCC(C)C)nc(Nc3cccc4ccccc34)c2C#N)cc(OC)c1OC`, the growth was 79.1% (inactive).

In the case of `CCN(CC)c1ccc2[nH]c3c(C(N)=O)cc(=O)c(=O)c=3oc2c1`, the growth was -25.1% (active).

On to `CC(=O)[C@H]1CCC/C=C/[C@@H]2C[C@H](O)C[C@H]2[C@H](O)/C=C/C(=O)O1`, for which the growth is -54.4% (active).

On to `N#C/C(=C\c1ccc2ccccc2c1)c1cc2ccccc2[nH]1`, for which the growth was 10.5% (inactive).

Regarding `NC1CCC(C(=O)O)CC1` (configuration not stated), the growth was 113% (inactive) and 110% (inactive).

As for `CCNc1nc(-c2ccc(Cl)c(OC)c2)c(-c2ccnc(NCCCNS(=O)(=O)c3ccc(Cl)cc3)n2)s1`, the growth was 34.9% (inactive).

On to `COc1ccccc1Nc1nc2c(s1)C1=CC[C@H]3[C@@H]4CC[C@H]([C@H](C)CCCC(C)C)[C@@]4(C)CC[C@@H]3[C@@]1(C)CC2`, for which the growth was 102% (inactive).

Turning to `CCCC1CCC(=C2C(=O)CCC2=O)O1` (configuration not stated), the growth is 148% (inactive) and 153% (inactive).

With `COc1ccc(Cc2cc(-c3ccccc3)nn(Cc3ccccc3)c2=O)cc1OC`, the growth was 25.8% (inactive).

For the compound `CCOc1cc(CCNS(=O)(=O)c2ccc(C)cc2)c(C(C)=O)cc1OCC`, the growth was 46.5% [100 µM] (inactive).

For the compound `Cc1cc(O)ccc1C1=NN(c2ccc(S(N)(=O)=O)cc2)C(=O)CC1`, the growth was 4.22% (active).

On to `O=S(=O)(NCCNc1cc(-c2cn(-c3ccccc3)nc2-c2cccc(O)c2)ccn1)c1cccc(F)c1`, for which the growth is 27.4% (inactive).

With `NNC(=O)c1ccc(C(=O)NN)cc1`, the growth is 124% (inactive).

For `O=C(Nc1nc2ccc(S(=O)(=O)Nc3ccc(C4(C(F)(F)F)CC4)cc3)cc2[nH]1)c1cnccn1`, the growth is -12.2% (active).

Regarding `COC(=O)c1ccccc1C(=O)c1c(C)cc(C)cc1C`, the growth is 84.6% (inactive).

As to `O=C(Nc1ccc(OS(=O)(=O)Cc2ccccc2)cc1)C12CC3CC(CC(C3)C1)C2`, the growth is 60.5% (inactive).

On to `NC(N)=Nc1ccc(S(=O)(=O)O)cc1`, for which the growth was 108% (inactive).

Turning to `COc1ccc(Cn2c(Br)c3c(c2-c2cc(OC)c(OC)c(OC)c2)CCc2sc(NC(C)=O)nc2-3)cc1`, the growth is 15.2% (inactive).

In the case of `Cc1ccc(C2=Nc3c(N)ncnc3NC(c3cccc(Nc4ccnc5cc(C(F)(F)F)ccc45)c3)C2)cc1` (configuration not stated), the growth was 0.514% (active).

For `Cn1c2nc3ccccc3c-2nc2ccccc21`, the growth is 88.8% (inactive) and 55.2% (inactive).

As for `O=[N+]([O-])c1cccc(-c2nc3cc4nc5ccccc5[nH]c4cc3n2)c1`, the growth is 91.5% (inactive).

For `O=C1NCCC12CCN(c1c(Cl)cncc1-c1ccc(O)cc1)CC2`, the growth was 102% (inactive).

For the compound `COC(=O)CC1=C(c2ccc([N+](=O)[O-])cc2)CCC1=O`, the growth was 100% (inactive).

As for `COc1cc2c(cc1-c1c(C)noc1C)ncc1nc(C3CCOCC3)n([C@H](C)COC(F)F)c12`, the growth is 27.5% (inactive).

For the compound `Nc1nc(Cl)c2ncn(Cc3cc4c(cc3I)OCO4)c2n1`, the growth is 52.3% (inactive).

Consider `CN1CCC(CN2c3ccccc3Sc3ccccc32)C1` (configuration not stated), for which the growth is 63.9% (inactive).

`CNC(=O)NCC1OC(n2cnc3c(NC(=O)Nc4ccccc4)ncnc32)C(O[Si](C)(C)C(C)(C)C)C1O[Si](C)(C)C(C)(C)C` (configuration not stated): the growth is 23.5% (inactive).

As for `CC(C)CCN(CCCNc1c2c(nc3ccccc13)CCCC2)CCC(C)C`, the growth is 102% (inactive).

Regarding `Cc1c(C(=O)N[C@@H](Cc2ccccc2)C(=O)C(=O)NCCc2ccccc2)[nH]c2ccccc2c1=O`, the growth is 98% (inactive).

`COc1ccc(-c2oncc2-c2cc(OC)c3c(c2)OCO3)cc1`: the growth is -6.72% (active).

Regarding `CCN1CCN(Cc2ccc(NC(=O)Nc3ccc(-n4ccc5c(NC(=O)c6ccccc6)nccc54)cc3)cc2C(F)(F)F)CC1`, the growth was 35.8% (inactive).

Regarding `CCCCCCCCCCCCCCCCN(CC)CC`, the growth was -61.2% (active).

`Cn1ccnc1C(=O)/C=C/c1ccc(CC(=O)Nc2ccc(C(F)(F)F)cc2)cc1`: the growth is -2.06% (active).

Turning to `CCN(CCNS(C)(=O)=O)c1ccc(N)c(C)c1`, the growth is 11.5% (inactive) and 77.3% (inactive).

For the compound `C=C(C)[C@@H]1CC[C@]2(C(=O)N[C@H](CO)Cc3ccccc3)CC[C@]3(C)[C@H](CC[C@@H]4[C@@]5(C)CCCNC(C)(C)[C@@H]5CC[C@]43C)[C@@H]12`, the growth is -73.3% (active).

Consider `CNC(C)=O`, for which the growth is 107% (inactive).

For the compound `CCSc1nnc(NC(=O)COc2ccc(Cl)cc2C)s1`, the growth is 108% (inactive).

On to `COc1ccc(NC(=O)CSc2nc3ccc(Cl)cc3c(=O)n2-c2ccccc2C(F)(F)F)c(OC)c1OC`, for which the growth was 105% (inactive).

Take `Cc1sc2c(c1C)c(=O)nc1c(-c3nc4ccccc4s3)n[nH]n12`: the growth was 98.3% (inactive).

Regarding `Oc1ccc(Cn2cc3c(c2-c2ccccc2)CCc2cnoc2-3)cc1`, the growth is 93.8% (inactive).

Turning to `COc1ccc2oc3c(C)c4c(c(C)c3c2c1)C(=O)N(Cc1ccccc1)C4=O`, the growth is 96.2% (inactive).

Turning to `CCC(O)c1ccc(Br)cc1NC(=O)c1cccc(Cl)c1` (configuration not stated), the growth was -6.38% (active).

Regarding `CCN1C(=O)N[C@H]2[C@@H]3NC(=O)c4ccc(Cl)n4[C@@H]3C[C@]21O`, the growth is -20.6% (active).

Take `COc1cc(NCCCCCCCNC(C)C)c2nccc(C)c2c1`: the growth is 75.1% (inactive) and 102% (inactive).

`COc1ccc(C2C3=C(COC3=O)N(CCO)c3cc(OC)c(OC)cc32)cc1` (configuration not stated): the growth was 89% (inactive).

With `C=CCn1c(SCC(=O)Nc2ccc(C(=O)/C=C/c3cc4cc(OC)ccc4nc3Cl)cc2)nnc1-c1ccc(Br)cc1`, the growth is 81.3% (inactive).

For `Nc1cc(N)c(S(=O)(=O)O)cc1N=Nc1cc([N+](=O)[O-])ccc1O`, the growth is 92.5% (inactive).

`C#COc1cccc(Nc2c(C#N)cnc3ncc(NC(=O)CCl)cc23)c1`: the growth is 19.6% [6.25 µM] (inactive).

With `CCc1nc2cc(/C=C/C(=O)NO)ccc2c(=O)n1CCc1ccc(F)cc1`, the growth is -7.3% (active).

Turning to `CCNC1(NC#N)CCCCC1`, the growth was 96.8% (inactive).

Take `CCCCOc1ccc(NC(=O)n2nc(N=NN(C)C)c3ccc(Cl)cc32)cc1`: the growth is 107% (inactive).

In the case of `Nc1nc(N)c(C=Nc2ccc(Br)cc2)c(Nc2ccc(Br)cc2)n1`, the growth is 90% (inactive).

Turning to `Cc1c2c(cn1Cc1ccccc1)CCc1cn[nH]c1-2`, the growth was 90.6% (inactive).

Turning to `CCOC(=O)C#Cc1c(C(=O)OCC)nnn1[C@@H]1O[C@H](CO)[C@H]2OC3(CCCCC3)O[C@H]21`, the growth was 52.8% (inactive).

In the case of `Cc1c(Cl)cccc1NC(=O)c1sc2nc3c(cc2c1N)CCCCC3`, the growth is -24.9% (active).

In the case of `O=[P@@]1(c2ccccc2)O[C@H](COCc2ccccc2)[C@@H](OCc2ccccc2)[C@H](OCc2ccccc2)[C@H]1NCc1ccccc1`, the growth is -25.1% (active).

With `Oc1ccc(Cl)cc1/C=N\NC(=S)N/N=C/c1cc(Cl)ccc1O`, the growth is 12.2% (inactive).

For the compound `CC(=O)N1N=C(c2ccc(C(F)(F)F)c(F)c2)CC1c1[nH]c(C)c(C(=O)NCC(F)(F)F)c1C` (configuration not stated), the growth is 111% (inactive).

With `O=C(Nc1ccc(Br)cc1F)c1cc(Cl)ccc1O`, the growth is -42.4% (active).

Turning to `COc1ccc(Nc2nnc(-c3ccc(OC)c(OC)c3)o2)cc1`, the growth was 84.2% (inactive).

For the compound `Oc1c(Cl)cc(Cl)cc1Sc1cc(Cl)cc(Cl)c1O`, the growth is 28% (inactive) and -16.5% (active) and 52.9% (inactive).

Turning to `C=C1C(=O)O[C@H]2[C@H]1CC/C(COC(=O)CCSCCC(=O)OC/C1=C/CC[C@@]3(C)O[C@H]3[C@H]3OC(=O)C(=C)[C@@H]3CC1)=C\CC[C@@]1(C)O[C@@H]21`, the growth was -58.2% (active).

Regarding `COc1ccc(S(=O)(=O)Nc2ccc(OCc3nnc(-c4ccc(Cl)cc4)o3)c(F)c2)cc1`, the growth was 51.2% (inactive).

Turning to `Cc1c(-c2nc3ccc(F)cc3c(=O)[nH]2)c2ccccc2n1C`, the growth was 4.98% (active).

Take `C[C@H]1[C@H](C)CC[C@]2(CO)CC[C@]3(C)C(=CC[C@@H]4[C@@]5(C)CCCNC(C)(C)[C@@H]5CC[C@]43C)[C@H]12`: the growth was -55% (active).

With `CN(C)C(=N)N=C(N)N`, the growth was 98.3% (inactive) and 145% (inactive).

`O=C(CN1CCN(c2cc3c(cc2F)c(=O)c(C(=O)O)cn3C2CC2)CC1)Nc1nc(-c2ccccc2)cs1`: the growth is 82.1% (inactive).

As to `COc1ccc2[nH]cc(-c3nc(-c4c[nH]c5ccncc45)cs3)c2c1`, the growth is 3.64% (active).

For the compound `N#Cc1c(-c2ccc(Cl)cc2)c(C#N)c2c(C#N)c(N)nn2c1N`, the growth is 85.8% (inactive).

Turning to `CCNCCCn1c2c(c3ccc(F)cc3c1=O)C(=O)c1cc(OC)cnc1-2`, the growth was -25.5% (active).

As to `CC(=O)/C(=C\c1c(-c2ccccc2)[nH]c2ccccc12)S(C)(=O)=O`, the growth is -55.2% (active).

For `c1ccc(-c2nc(N3CCOCC3)c3c4c(sc3n2)CCCCCC4)nc1`, the growth was 68.4% (inactive).

`Cn1cc(-c2cnc3ccc(NC(=O)Nc4ccc(F)c(Br)c4)cc3n2)cn1`: the growth was 13.5% (inactive).
